{
  "source": "PubChem BioAssay (NCATS)",
  "note": "Results filed as inconclusive are left out. A number with no mark means an inactive call. The source made the active and inactive calls. The call rests on the fitted dose curve; in most records, active means well fitted inhibition curve with a large enough effect; inconclusive means small, poorly fitted or top-dose-only effect, or effect the other way; inactive means flat fitted curve, though single readings scatter. On the % scale 0 is the no-effect control and ±100 the full control effect; potency means the concentration at half of the fitted maximal effect.",
  "data": [
    {"experiment": "Quantitative high throughput screen for delayed death inhibitors of the malarial parasite plastid, 48 hour incubation (AID 488752); further: nearly all actives have a fitted effect of over 65% in size", "settings": "Plasmodium falciparum growth; series mostly up to 28.7 µM; activity change, negative = inhibition: at the top concentration", "source_text": "NIH Molecular Libraries Probe Production Network [MLPCN]\nNIH Chemical Genomics Center [NCGC]\nAssay Provider: David Fidock and Eric Ekland, Columbia University\nThe goal of this screen is to discover new antimalarial compounds that act by inhibiting the development of the apicoplast in the malarial parasite Plasmodium falciparum. The biochemical processes that make this organelle essential for erythrocytic stage parasites are not well understood. However, antibiotics, such as azithromycin and tetracycline, which target the apicoplast translational machinery, have a potent antimalarial effect.\nWe have developed a cell-based assay that measures parasite growth based on the expression of an integrated copy of a firefly luciferase reporter. To detect small molecules that cause this 'delayed death' phenotype, erythrocytes infected with the luciferase-expressing parasites were incubated with compounds for either one or two generations, corresponding to 48 and 96 hours, respectively. Compounds that inhibit parasite growth in the second generation, but not the first, should be enriched in antimalarials that target the apicoplast. Growth inhibition is detected by a decrease in luciferase activity\nFour microliters of culture medium (RPMI 1640 with 0.5% w/v Albumax (GIBCO), 24 mM sodium bicarbonate and 10 ug/mL gentamycin) were dispensed by a Multi-drop Combi into white solid 1536-well plates (Grenier) and 23 nL compound was added by a pin tool. Four microliters of infected erythrocytes (2% hematocrit, 0.1% parasitemia final concentration) in culture medium were dispensed and the plates incubated for 48 hours at 37 C in 5% CO2. Two microliters of luciferase detection reagent was added and luminescence was detected by a ViewLux (PerkinElmer) reader", "units": {"activity change, negative = inhibition": "%"}, "values": [
      {"smiles": "CC1CCN(CC[C@H]2CCCN2S(=O)(=O)c2cccc(O)c2)CC1", "activity change, negative = inhibition": -4.77},
      {"smiles": "Cc1cccc(C2CN(C)CCc3c2cc(O)c(O)c3Cl)c1", "note": "(stereo not given)", "activity change, negative = inhibition": -95.1},
      {"smiles": "CN1CCC2(CCN3CCc4c(oc5ccccc45)C3C2)N(C)C1=O", "note": "(stereo not given)", "activity change, negative = inhibition": 2.13},
      {"smiles": "CC(N)(C(=O)O)c1ccc(C(=O)O)cc1", "note": "(stereo not given)", "activity change, negative = inhibition": 0.987},
      {"smiles": "O=C(O)C1CCNCC1", "activity change, negative = inhibition": 12.4},
      {"smiles": "N=C(N)SCCc1cnc[nH]1", "activity change, negative = inhibition": -4.58},
      {"smiles": "COc1ccc(-c2ccc(N)[n+](CCCC(=O)O)n2)cc1", "activity change, negative = inhibition": 7.81},
      {"smiles": "CSC(=N)N", "activity change, negative = inhibition": 3.82},
      {"smiles": "CCCCCCCCCC[Si](C)(C)CCC(=O)NC(Cc1ccc(C)cc1)c1ccccc1", "note": "(stereo not given)", "activity change, negative = inhibition": 3.38},
      {"smiles": "O=c1[nH]c2cc(Cl)ccc2c(O)c1-c1ccc(Oc2ccccc2)cc1", "activity change, negative = inhibition": 1.19},
      {"smiles": "N[C@@H](CCCC(=O)O)C(=O)O", "activity change, negative = inhibition": -5.77},
      {"smiles": "CC(=O)C(C)=O", "activity change, negative = inhibition": -15.1},
      {"smiles": "Oc1ccc(Cn2cc[nH]c2=S)cc1", "activity change, negative = inhibition": 9.03},
      {"smiles": "CC(=O)N[C@@H](Cc1c[nH]c2ccccc12)C(=O)OCc1cc(C(F)(F)F)cc(C(F)(F)F)c1", "activity change, negative = inhibition": -15.3},
      {"smiles": "CC(N)(Cc1ccc(O)cc1)C(=O)O", "note": "(stereo not given)", "activity change, negative = inhibition": -14.3},
      {"smiles": "NCCCCN", "activity change, negative = inhibition": -27.6},
      {"smiles": "N=C(N)c1ccc(N)cc1", "activity change, negative = inhibition": -7.54},
      {"smiles": "Nn1nnc2ccccc21", "activity change, negative = inhibition": -6.24},
      {"smiles": "O=C(O)/C=C/c1cnc[nH]1", "activity change, negative = inhibition": -2},
      {"smiles": "N[C@H]1CONC1=O", "activity change, negative = inhibition": 0.743},
      {"smiles": "Nc1ccc(CCNc2ncnc3c2ncn3C2OC(CO)C(O)C2O)cc1", "note": "(stereo not given)", "activity change, negative = inhibition": -15.5},
      {"smiles": "NC1(C(=O)O)CC1", "activity change, negative = inhibition": -13.2},
      {"smiles": "COC(=O)C(N)Cc1ccc(Cl)cc1", "note": "(stereo not given)", "activity change, negative = inhibition": 7.94},
      {"smiles": "CC(N)=O", "activity change, negative = inhibition": 0.0982},
      {"smiles": "C=C1C(=O)O[C@@H]2[C@H]3O[C@]3(C)CCC=C(C)CC[C@@H]12", "activity change, negative = inhibition": -22.6},
      {"smiles": "O=C1C2C=CC=CC2=NC(=S)N1CCN1CCC(=C(c2ccc(F)cc2)c2ccc(F)cc2)CC1", "note": "(stereo not given)", "activity change, negative = inhibition": -2.26},
      {"smiles": "NC(N)=NC(N)=Nc1ccccc1", "activity change, negative = inhibition": -2.9},
      {"smiles": "CO/N=C(\\C(=O)N[C@@H]1C(=O)N2C(C(=O)O)=C(CSc3nc(=O)c(O)nn3C)CSC12)c1csc(N)n1", "note": "(stereo not given in full)", "activity change, negative = inhibition": 3.57},
      {"smiles": "CC(/C=C/c1cccc(Oc2ccc(F)cc2)c1)N(O)C(N)=O", "note": "(stereo not given)", "activity change, negative = inhibition": 7.96},
      {"smiles": "O=C(O)C1CCCNC1", "note": "(stereo not given)", "activity change, negative = inhibition": 5.22},
      {"smiles": "NCC(O)c1ccc(O)c(O)c1", "note": "(stereo not given)", "activity change, negative = inhibition": 0.174},
      {"smiles": "Nc1nc2[nH]c(=O)cnc2c(=O)[nH]1", "activity change, negative = inhibition": -18.1},
      {"smiles": "CN1CCN(c2nc3cc(C(F)(F)F)ccc3n3cccc23)CC1", "Potency": "8.28 µM (active)"},
      {"smiles": "CCC(=O)N1CCN(C(=O)c2ccccc2)CC1", "activity change, negative = inhibition": -6.07},
      {"smiles": "O=c1cc(-c2ccccc2)[nH]c2nc(Cl)ccc12", "activity change, negative = inhibition": 9.68},
      {"smiles": "O=C(O)[C@H]1NCCC[C@H]1C(=O)O", "activity change, negative = inhibition": -17.4},
      {"smiles": "O=C1Nc2ccc(I)cc2/C1=C/c1cc(Br)c(O)c(Br)c1", "activity change, negative = inhibition": -91.3},
      {"smiles": "CCCCOc1cc(CC2CNC(=O)N2)ccc1OC", "note": "(stereo not given)", "activity change, negative = inhibition": 9.09},
      {"smiles": "N[C@@H](CS(=O)O)C(=O)O", "activity change, negative = inhibition": 18.8},
      {"smiles": "NCCCCN=C(N)N", "activity change, negative = inhibition": 2.76}
    ]}
  ]
}
